Laboratory results taken from PubChem BioAssay (EPA / NIEHS).
“And” between values parts separate entries of the source, which are not always exact repeats. Equal entries are not always repeated. Some compounds were tested as several samples or in several runs, with calls that do not always agree. The source made the active and inactive calls. Rule for the calls: active = hit-call score of the fitted dose curve at least 0.9, where 1 is the maximum; inactive = score below 0.9.

Experiments:
[1] = target: Paired box protein Pax-6 (Homo sapiens) (UniProt P26367); experiment: ATG_Pax6_CIS: Attagene CIS-FACTORIAL HepG2 Assay for human Paired Box 6 (PAX6) (AID 2282956); settings: HepG2 CIS-FACTORIAL PAX6 reporter transcription, RNA readout; actives raise or lower the signal
Paired box protein Pax-6 (Homo sapiens), sequence (P26367 whole entry, looked up): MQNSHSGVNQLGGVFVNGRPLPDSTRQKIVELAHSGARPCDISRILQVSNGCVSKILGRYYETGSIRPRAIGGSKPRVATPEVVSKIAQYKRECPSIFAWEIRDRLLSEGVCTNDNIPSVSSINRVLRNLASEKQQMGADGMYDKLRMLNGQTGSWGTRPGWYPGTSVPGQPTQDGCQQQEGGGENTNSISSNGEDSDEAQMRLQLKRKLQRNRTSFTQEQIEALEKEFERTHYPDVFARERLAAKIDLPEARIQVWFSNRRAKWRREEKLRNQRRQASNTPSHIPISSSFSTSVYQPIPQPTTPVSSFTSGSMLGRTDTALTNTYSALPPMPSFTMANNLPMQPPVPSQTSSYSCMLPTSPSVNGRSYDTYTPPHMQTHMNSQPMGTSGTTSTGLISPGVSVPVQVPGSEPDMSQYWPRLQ
In short: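 HepG2 cells transiently transfected with cis-promoter-driven multiplexed reporter units sensing endogenous transcription factor activity; 24 h chemical exposure. Reporter mRNA quantified by RT-PCR, 6-FAM labelling, HpaI digestion and capillary electrophoresis; bidirectional fit versus DMSO baseline.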

[2] = ATG_PXRE_CIS: Attagene CIS-FACTORIAL HepG2 Assay for human Pregnane X Receptor Element (PXRE) (AID 2282957); settings: HepG2 Attagene CIS-FACTORIAL PXRE reporter, mRNA; actives raise or lower the signal
In short: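 Cells: HepG2, transiently transfected reporter units under cis promoter control. Exposure: 24 h. Detection: reporter mRNA via RT-PCR/CE fluorescence; bidirectional fitting, DMSO-referenced.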

[3] = ATG_PPRE_CIS: Attagene CIS-FACTORIAL HepG2 Assay for human Peroxisome Proliferator-activated Response Element (PPRE) (AID 2282958); settings: HepG2 PPRE cis-element reporter, Attagene transcription factor profiling; actives raise or lower the signal
In short: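 Cells are first transfected transiently with the multiplexed reporter library, then dosed for 24 h. Total RNA is reverse-transcribed, amplified, fluorescently end-labeled and HpaI-cut before capillary electrophoresis; activity is fitted bidirectionally against DMSO controls.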

[4] = ATG_RORE_CIS: Attagene CIS-FACTORIAL HepG2 Assay for human RAR-related Orphan Receptor Element (RORE) (AID 2282959); settings: HepG2 Attagene cis-factorial RORE reporter, mRNA; actives raise or lower the signal
In short: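 Cells were HepG2 carrying transfected cis-regulated reporter constructs, dosed for 24 hours. Total RNA was reverse-transcribed and reporter cDNA amplified, fluorescently labeled and sized by capillary electrophoresis. Activity was fitted bidirectionally relative to DMSO.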

[5] = ATG_Sox_CIS: Attagene CIS-FACTORIAL HepG2 Assay for human SRY-box transcription factor (SOX) (AID 2282960); settings: HepG2 Attagene cis-factorial SOX reporter, mRNA; actives raise or lower the signal
In short: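 Transient MRTU transfection of HepG2; 24 h compound incubation; TriZol RNA, oligo(dT) RT, PCR, 6-FAM primer extension, HpaI cut, CE. Bidirectional fit, DMSO = baseline.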

[6] = target: Transcription factor Sp1 (Homo sapiens) (UniProt P08047); experiment: ATG_Sp1_CIS: Attagene CIS-FACTORIAL HepG2 Assay for human Specificity Protein 1 (Sp1) (AID 2282961); settings: HepG2 Sp1 cis-reporter transcription, actives raise or lower the signal
Transcription factor Sp1 (Homo sapiens), sequence (P08047 whole entry, looked up): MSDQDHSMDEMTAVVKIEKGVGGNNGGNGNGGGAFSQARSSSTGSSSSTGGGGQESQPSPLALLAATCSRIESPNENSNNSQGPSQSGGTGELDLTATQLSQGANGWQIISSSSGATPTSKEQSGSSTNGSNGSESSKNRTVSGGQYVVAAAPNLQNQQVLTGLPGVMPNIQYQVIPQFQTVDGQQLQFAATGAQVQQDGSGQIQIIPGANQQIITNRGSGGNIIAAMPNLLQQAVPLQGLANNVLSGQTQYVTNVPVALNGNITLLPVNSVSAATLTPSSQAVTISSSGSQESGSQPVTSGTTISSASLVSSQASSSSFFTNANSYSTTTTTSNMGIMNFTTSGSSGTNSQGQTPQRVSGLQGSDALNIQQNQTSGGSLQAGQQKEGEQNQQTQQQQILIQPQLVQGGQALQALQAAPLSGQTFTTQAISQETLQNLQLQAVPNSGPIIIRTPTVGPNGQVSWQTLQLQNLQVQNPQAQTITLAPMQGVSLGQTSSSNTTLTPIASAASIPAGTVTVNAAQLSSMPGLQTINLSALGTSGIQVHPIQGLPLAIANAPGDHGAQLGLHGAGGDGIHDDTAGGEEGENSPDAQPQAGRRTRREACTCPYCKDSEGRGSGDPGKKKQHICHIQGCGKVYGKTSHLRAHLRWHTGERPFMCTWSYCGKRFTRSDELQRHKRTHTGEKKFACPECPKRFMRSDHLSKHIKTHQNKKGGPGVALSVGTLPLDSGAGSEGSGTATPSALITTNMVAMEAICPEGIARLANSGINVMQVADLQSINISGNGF
In short: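 Endogenous Sp1 activity was gauged in human liver HepG2 cells bearing transfected reporter units under a cis-regulating promoter. After 24 h dosing, reporter mRNA was quantified by RT-PCR with capillary electrophoresis, and activity fitted bidirectionally versus DMSO.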

[7] = ATG_SREBP_CIS: Attagene CIS-FACTORIAL HepG2 Assay for human Sterol Regulatory Element Binding (SREBP) (AID 2282962); settings: HepG2 Attagene cis-factorial SREBP reporter, mRNA; actives raise or lower the signal
In short: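 HepG2 cells transiently transfected with multiplexed cis-promoter reporter units sensing endogenous transcription factors; reporter mRNA measured 24 h after dosing by RT-PCR, 6-FAM labeling, HpaI digestion and capillary electrophoresis. Bidirectional fit versus DMSO.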

[8] = target: Signal transducer and activator of transcription 3 (Homo sapiens) (UniProt P40763); experiment: ATG_STAT3_CIS: Attagene CIS-FACTORIAL HepG2 Assay for human Signal Transducer and Activator of Transcription 3 (STAT3) (AID 2282963); settings: HepG2, Attagene cis-factorial STAT3 reporter transcription; actives raise or lower the signal
Signal transducer and activator of transcription 3 (Homo sapiens), sequence (P40763 whole entry, looked up): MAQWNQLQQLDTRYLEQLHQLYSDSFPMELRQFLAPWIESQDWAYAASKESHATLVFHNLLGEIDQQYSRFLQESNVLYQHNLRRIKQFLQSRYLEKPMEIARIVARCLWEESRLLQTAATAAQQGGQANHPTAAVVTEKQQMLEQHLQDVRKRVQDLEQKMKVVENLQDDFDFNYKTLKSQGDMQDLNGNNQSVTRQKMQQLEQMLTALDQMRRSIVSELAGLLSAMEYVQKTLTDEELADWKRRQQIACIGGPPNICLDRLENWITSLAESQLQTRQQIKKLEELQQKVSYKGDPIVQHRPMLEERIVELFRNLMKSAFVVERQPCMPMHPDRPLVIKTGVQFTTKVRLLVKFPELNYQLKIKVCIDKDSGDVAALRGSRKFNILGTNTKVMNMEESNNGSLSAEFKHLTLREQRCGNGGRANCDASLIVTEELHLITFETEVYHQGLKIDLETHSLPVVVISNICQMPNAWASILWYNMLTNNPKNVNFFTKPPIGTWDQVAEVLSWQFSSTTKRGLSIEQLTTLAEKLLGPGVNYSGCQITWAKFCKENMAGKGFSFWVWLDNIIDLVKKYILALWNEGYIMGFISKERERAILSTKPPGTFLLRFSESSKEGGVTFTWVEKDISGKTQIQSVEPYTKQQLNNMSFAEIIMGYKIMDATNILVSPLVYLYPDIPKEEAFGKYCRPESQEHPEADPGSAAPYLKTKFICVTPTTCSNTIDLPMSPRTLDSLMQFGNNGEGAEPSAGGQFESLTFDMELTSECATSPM
In short: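 Values derive from bidirectional fits relative to DMSO of reporter mRNA levels, measured by RT-PCR with capillary electrophoresis, in HepG2 cells carrying transiently transfected cis-regulated reporter units and exposed 24 h.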

[9] = ATG_TA_CIS: Attagene CIS-FACTORIAL HepG2 Assay for human TA Basal Promoter (AID 2282964); settings: HepG2 Attagene CIS-factorial TA basal promoter reporter; actives raise or lower the signal
In short: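 HepG2 cells transiently transfected with multiple reporter units under cis promoter elements, reporting endogenous transcription factor activity; this endpoint tracks the TA basal promoter as background control. Reporter mRNA after 24 h dosing measured by RT-PCR/capillary electrophoresis; bidirectional fits versus DMSO.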

[10] = ATG_TCF_b_cat_CIS: Attagene CIS-FACTORIAL HepG2 Assay for human T-Cell-Factor with beta-catenin (TCF/b-cat) (AID 2282965); settings: HepG2 TCF/beta-catenin cis-reporter transcription, actives raise or lower the signal
In short: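 Cells of the HepG2 line carry transiently transfected reporter units whose promoters respond to endogenous factors. Twenty-four hours post-dosing, reporter mRNA induction is measured by fluorescent RT-PCR and capillary electrophoresis, with DMSO as baseline.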

SMILES | outcome [1] | AC50 [2] | outcome [2] | outcome [3] | outcome [4] | outcome [5] | outcome [6] | outcome [7] | outcome [8] | outcome [9] | outcome [10] | AC50 [3] | AC50 [6] | AC50 [7] | AC50 [8] | AC50 [1] | AC50 [4] | AC50 [5] | AC50 [9] | AC50 [10]
C/C=C/C=C/C(=O)O | inactive | 36.7 µM (active) | inactive | inactive | inactive | inactive | inactive | inactive | inactive | inactive | inactive |  |  |  |  |  |  |  |  | 
S=c1[nH]c2ccccc2s1 | inactive | 61.2 µM (active) |  |  | inactive | inactive |  |  |  | inactive | inactive | 28.5 µM (active) | 42.5 µM (active) | 59 µM (active) | 63.2 µM (active) |  |  |  |  | 
CCCC[C@H]1CN(CC2CCOCC2)C(=O)OC12CCN(C1(C)CCN(C(=O)c3c(C)ncnc3C)CC1)CC2 | inactive |  | inactive | inactive | inactive | inactive |  | inactive | inactive | inactive | inactive |  |  |  |  |  |  |  |  | 
CCCCCCC(C=O)=Cc1ccccc1 | inactive | 25.2 µM (active) and 15.7 µM (active) |  |  | inactive | inactive |  | inactive | inactive | inactive | inactive | 4.87 µM (active) and 6.4 µM (active) | 129 µM (active) and 60 µM (active) | 26.3 µM (active) |  |  |  |  |  | 
Cc1cn([C@H]2C=C[C@@H](CO)O2)c(=O)[nH]c1=O | inactive |  | inactive | inactive | inactive | inactive | inactive | inactive | inactive | inactive | inactive |  |  |  |  |  |  |  |  | 
O=C1c2c(O)cccc2Cc2cccc(O)c21 | inactive |  | inactive | inactive | inactive | inactive | inactive | inactive | inactive | inactive | inactive |  |  |  |  |  |  |  |  | 
C=CCCCCCCCCCCCC | inactive |  | inactive | inactive | inactive | inactive | inactive | inactive | inactive | inactive | inactive |  |  |  |  |  |  |  |  | 
CO[C@@H]1COCC[C@@H]1N[C@@H]1CC[C@@](C(=O)N2CCc3ncc(C(F)(F)F)cc3C2)(C(C)C)C1 | inactive |  | inactive | inactive | inactive | inactive |  |  | inactive | inactive | inactive |  |  | 77.7 µM (active) |  |  |  |  |  | 
NC=O | inactive |  | inactive | inactive | inactive | inactive | inactive | inactive | inactive | inactive | inactive |  |  |  |  |  |  |  |  | 
CC1=C(C)S(=O)(=O)CCS1(=O)=O | inactive |  | inactive |  | inactive | inactive | inactive | inactive | inactive | inactive | inactive | 89.5 µM (active) |  |  |  |  |  |  |  | 
N[C@@H](Cc1c[nH]c2ccccc12)C(=O)O | inactive |  | inactive | inactive | inactive | inactive |  | inactive | inactive | inactive | inactive |  |  |  |  |  |  |  |  | 
CCN(CC)CCOc1ccc(C(=C(Cl)c2ccccc2)c2ccccc2)cc1 | inactive | 945 nM (active) [middle of 4 runs] |  | inactive | inactive | inactive |  |  | inactive | inactive | inactive |  |  | 2.59 µM (active) [middle of 4 runs] | 6.09 µM (active) | 10.4 µM (active) | 9.35 µM (active) | 13.6 µM (active) | 11.2 µM (active) | 
NC1CCCCC1 | inactive |  | inactive | inactive | inactive | inactive |  | inactive | inactive | inactive | inactive |  |  |  |  |  |  |  |  | 
C/C=C/c1ccc(OC)cc1 | inactive |  | inactive | inactive | inactive | inactive |  | inactive | inactive | inactive | inactive |  |  |  |  |  |  |  |  | 
CC(COCC(C)OC(=O)c1ccccc1)OC(=O)c1ccccc1 (stereo not drawn) | inactive | 35.3 µM (active) |  | inactive | inactive | inactive | inactive | inactive | inactive | inactive | inactive |  |  |  |  |  |  |  |  | 
O=C(N[C@@H](c1ccccc1)[C@@H]1CCCCN1)c1cccc(C(F)(F)F)c1Cl |  | 8.23 µM (active) |  | inactive | inactive |  |  |  | inactive | inactive |  |  | 42.7 µM (active) | 8.09 µM (active) |  | 33 µM (active) |  | 33 µM (active) |  | 16.6 µM (active)
CC(=O)O[C@]1(C(C)=O)CC[C@H]2[C@@H]3C=C(Cl)C4=CC(=O)[C@@H]5C[C@@H]5[C@]4(C)[C@H]3CC[C@@]21C | inactive |  |  | inactive | inactive | inactive |  | inactive | inactive | inactive | inactive |  |  | 29.5 µM (active) and 52.1 µM (active) and 34.3 µM (active) |  | 27.3 µM (active) and 66.1 µM (active) and 100 µM (active) |  | 100 µM (active) | 54.5 µM (active) | 
CC(N)=O | inactive | 28.9 µM (active) | inactive |  | inactive | inactive | inactive | inactive | inactive | inactive | inactive |  |  |  |  |  |  |  |  | 
O=C(O)c1cccnc1 | inactive |  | inactive | inactive | inactive | inactive | inactive | inactive | inactive | inactive | inactive |  |  |  |  |  |  |  |  | 
